Measured values from PMC4336329 (PLoS ONE, 2015).
The campaign covered roughly 310,000 compounds. About 14,000 (4.5%) showed an effect of 50% or more. Effects have a minus sign here. What follows is part of a selection rich in strong results, with near analogues and random picks from the rest.

What follows are molecules tested against human ether-à-go-go-related gene (hERG) potassium channel (human, UniProt Q12809) (assay: primary screen, population patch clamp on CHO cells stably expressing hERG; higher = less effect of the substance).
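Also: peak tail current of the secondary pulse compared with the same well before compound.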

Sequence of human ether-à-go-go-related gene (hERG) potassium channel (Q12809 whole entry, looked up): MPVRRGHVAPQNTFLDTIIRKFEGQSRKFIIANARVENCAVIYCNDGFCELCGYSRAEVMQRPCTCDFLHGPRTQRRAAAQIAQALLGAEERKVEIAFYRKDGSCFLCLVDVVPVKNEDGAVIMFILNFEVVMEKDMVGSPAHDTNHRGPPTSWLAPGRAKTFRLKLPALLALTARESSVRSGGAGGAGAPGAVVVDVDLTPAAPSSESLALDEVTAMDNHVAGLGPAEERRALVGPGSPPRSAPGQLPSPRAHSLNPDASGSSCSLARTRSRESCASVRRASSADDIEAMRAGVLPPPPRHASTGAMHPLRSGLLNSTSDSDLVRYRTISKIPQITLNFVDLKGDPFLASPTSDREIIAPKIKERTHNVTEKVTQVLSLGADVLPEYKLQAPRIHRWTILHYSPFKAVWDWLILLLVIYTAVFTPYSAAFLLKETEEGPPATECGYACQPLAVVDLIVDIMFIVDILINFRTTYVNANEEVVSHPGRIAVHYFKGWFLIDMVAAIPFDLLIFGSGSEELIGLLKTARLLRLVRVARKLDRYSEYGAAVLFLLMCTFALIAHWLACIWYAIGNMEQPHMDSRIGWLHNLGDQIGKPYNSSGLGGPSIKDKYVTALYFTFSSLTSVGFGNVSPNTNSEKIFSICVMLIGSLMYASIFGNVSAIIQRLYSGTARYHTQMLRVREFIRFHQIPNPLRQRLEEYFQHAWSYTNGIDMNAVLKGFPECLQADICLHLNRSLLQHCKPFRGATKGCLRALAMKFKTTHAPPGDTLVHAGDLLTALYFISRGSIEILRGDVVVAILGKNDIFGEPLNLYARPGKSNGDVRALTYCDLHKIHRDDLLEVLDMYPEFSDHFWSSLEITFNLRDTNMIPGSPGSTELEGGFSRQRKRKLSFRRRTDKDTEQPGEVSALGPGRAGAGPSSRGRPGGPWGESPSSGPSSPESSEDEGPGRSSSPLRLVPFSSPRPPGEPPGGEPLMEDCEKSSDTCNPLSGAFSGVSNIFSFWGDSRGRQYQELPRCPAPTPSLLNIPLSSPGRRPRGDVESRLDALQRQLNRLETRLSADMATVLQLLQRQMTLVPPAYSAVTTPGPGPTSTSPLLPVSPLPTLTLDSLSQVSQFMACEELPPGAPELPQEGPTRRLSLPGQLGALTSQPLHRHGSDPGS

Compound | hERG current change (%, negative = inhibition) at 10uM
O=C(CN1CCN(S(=O)(=O)c2ccc(Cl)cc2)CC1)NC(=O)NC1CCCCC1 | -27.7%
N#Cc1cc(-c2ccccc2)nc(N2CCNCC2)n1 | -11.3%
COc1cc(N)c(Cl)cc1C(=O)OCC(=O)c1ccc2c(c1)NC(=O)CO2 | 1.68%
Cc1ccc(/C=C2/Sc3ccc(C(=O)N4CCC5(CC4)OCCO5)cc3NC2=O)cc1 | 16.1%
CCc1noc(C)c1C(=O)Nc1nc(-c2ccc(OC)cc2)cs1 | -6.43%
COc1ccc(-n2c(SCC(=O)Nc3cc(C)on3)nc3c(c2=O)SCC3)cc1 | 12.1%
CC(=O)NCCc1nc2cc(NS(=O)(=O)c3ccc(Cl)cc3)ccc2n1C | 10.4%
CC(=O)c1cccc(CN2CCC(n3nccc3NC(=O)CCc3ccccc3)CC2)c1 | -25.1%
COc1ccc(C2Nc3ccccc3C(=O)N2O)cc1CN1CCOCC1 (stereo not drawn) | -2.72%
CN(CC(=O)N1CCCc2c1c(=O)oc1ccc(O)cc21)Cc1ccccc1 | -67.4%
Cn1c(CO)cnc1SCc1ccc(F)cc1 | 18.2%
O=C(CN1CCCCC1)Nc1cc(Cl)ccc1Cl | -0.685%
CSc1cccc(NC(=O)CCCOc2ccc(Cl)cc2C)c1 | -2.48%
Cc1ccc(S(=O)(=O)Nc2cc(C)on2)cc1 | 15.4%
Cc1ccc(NC(=O)N2CCCCC2)cc1NC(=O)N1CCCCC1 | 16.5%
C=CCNc1nc(N2CCCC2)nc2ccccc12 | -78.3%
CCOc1ccc2oc(C(=O)N3CCN(c4ccccc4OCC)CC3)c(C)c2c1 | -52.6%
CSc1ccc(-c2nc(CSCC(=O)NCCCN3CCCC3=O)c(C)o2)cc1 | -14.4%
Cc1cc(OC(C)C)nc(NCc2ccccc2)n1 | -3.54%
Cn1ncc(C(=O)Nc2ccc(Cl)cc2)c1C(F)(F)F | -12%
Cc1nn(C)c(C)c1CNC(=O)Nc1cccc(Cl)c1 | 6.93%
CCCCn1c(NCc2ccc3c(c2)OCO3)nc2ccccc21 | -61%
COC(=O)CN1C(=O)C(O)(CC(=O)c2cccc(Br)c2)c2ccccc21 (stereo not drawn) | -11.7%

Compound | hERG current change (%, negative = inhibition) at 10uM
COc1cc2nc(/C=C/c3cc(OC)c(OC)c(OC)c3)sc2cc1SC | 5.92%
CC(=O)n1cc(N(C(=O)CCl)c2ccc(C)cc2)c2ccccc21 | -5.35%
Cl.O=C(O)CN1C2=NCCCN2c2ccccc21 | 16.1%
O=C(Cc1ccc(Cl)cc1Cl)NCC1(N2CCOCC2)CCCCC1 | 5.44%
O=C(NC1CCCC1)C(c1cccnc1)N(CCc1ccccc1)C(=O)c1ccco1 (stereo not drawn) | -69%
CCN(c1cccc(C)c1)S(=O)(=O)c1nnc(NC(=O)c2ccco2)s1 | 3.8%
CCCN1CCN(C(=O)CCc2nnc3ccc(N4CCN(c5cccc(OC)c5)CC4)nn23)CC1 | -54.9%
O=C(Nc1ccc(N2CCOCC2)c(Cl)c1)c1ccc2c(c1)OCCO2 | -0.379%
CN(C)c1ccc(/C=N/NC(=O)C2CC2c2ccccc2)cc1 (stereo not drawn) | -74.9%
C=CCOC(=O)C1=C[C@@H](c2ccc(Br)cc2)[C@H](CCCO)[C@@H](OCC)O1 | -22.6%
CCC(C)NC(=O)CCC(=O)Nc1ccc2nc(N3CCOCC3)cc(C)c2c1 (stereo not drawn) | 2.55%
CCN(CC)c1ccc(C(=O)OCC(=O)Nc2cccc(S(=O)(=O)NC3=NCCCCC3)c2)cc1 | 7.02%
Br.CC(C)Cc1ccc(C2=CSC3=NCCN23)cc1 | -70.5%
O=C(CO/N=C/c1ccc(OC(F)F)cc1)NCc1cccs1 | -62.6%
Cc1cccc(OCC(=O)Nc2cc(S(=O)(=O)N3CCCCC3)ccc2N2CCN(C)CC2)c1 | -63%
COc1ccc(C(=O)NC(=S)N2CCN(c3ccccc3OC)CC2)cc1 | -21.6%
COc1cccc2cc(C(=O)NCc3ccccc3Cl)c(=O)oc12 | 6.78%
CC(=O)c1ccc(N(C(=O)c2csnn2)C(C(=O)NC2CCCC2)c2ccccc2)cc1 (stereo not drawn) | -54.9%
N#C/C(=C\c1ccc(F)cc1F)S(=O)(=O)c1ccccn1 | 6.77%
COc1ccc(S(=O)(=O)N2CCN(C3CCN(Cc4ccccc4)CC3)CC2)cc1 | -59.4%
Cl.O=C(COc1ccc(Br)cc1CNC1CCCC1)Nc1ccccc1 | -73.1%
CCN(CC)C(=O)c1cc2c(=O)c3cc(F)ccc3oc2nc1C | -10.8%
COc1ccc(CCNC(=O)c2cccc3c2C(=O)N(C2CCCCC2)C3)cc1OC | -24.1%

Compound | hERG current change (%, negative = inhibition) at 10uM
C=CCc1ccc(OCCCN2CCCC(C)C2)c(OC)c1.O=C(O)C(=O)O (stereo not drawn) | -65.8%
COc1ccc(S(=O)(=O)N2CCN(c3cc(-c4ccccc4)nc4ncnn34)CC2)cc1 | -53.3%
CN(C)C1=NCCN1CCc1cccc(F)c1 | -8.41%
COc1ccc(NC(=O)CN2CCC(C(N)=O)(N3CCCCC3)CC2)c(OC)c1 | 1.56%
c1ccc(CCc2nn3c(C4COc5ccccc5O4)nnc3s2)cc1 (stereo not drawn) | -1.79%
CCOC(=O)C1CCCN(C(=O)c2ccc3c(c2)NC(=O)C(N2CCOCC2)S3)C1 (stereo not drawn) | 19.7%
O=C(COc1ccccc1)Nc1ccc2c(c1)C(=O)N(CC1CCCO1)C2=O (stereo not drawn) | 6.03%
CCCN(CC1CCCO1)C(=O)c1cc(COc2ccc(F)cc2F)on1 (stereo not drawn) | -15%
COCCCNC(=O)c1cc2c(=O)n3cccc(C)c3nc2n(C(C)C)c1=N | -65.5%
COc1ccc(N2CCN(C(=O)CSc3ccccc3)CC2)cc1 | 4.44%
CC(=O)Nc1sc2c(c1C(N)=O)CCCC2 | 22.8%
COc1cccc(-c2nn(C)c3sc(C(=O)NCCCN(C)Cc4ccccc4)cc23)c1 | -52.2%
CCOC(=O)c1[nH]c2ccc(Br)cc2c1NC(=O)CCN1CCC(C)CC1 | -69.1%
CC(=O)c1ccc(OCC(C)C)c(CC(C(N)=O)C(N)=O)c1 | 19.2%
Cc1ccc(CNC(=O)C2CC(=O)OC23CCCC3)c(C)c1 (stereo not drawn) | -0.109%
COc1ccc(CC(=O)OC(C)C(=O)c2ccc(C)cc2)cc1 (stereo not drawn) | 20.4%
CCOc1ccccc1NC(=O)c1cnc(NS(=O)(=O)c2ccccc2)nc1 | 17.8%
COc1cc(NC(=O)C(C)Oc2ccccc2)cc(OC)c1 (stereo not drawn) | -2.9%
O=C(NCC(c1ccco1)N1CCCC1)c1ccc(S(=O)(=O)Nc2ccccc2Cl)cc1 (stereo not drawn) | -11.6%
O=C(NCCS(=O)(=O)N1CCN(c2ccccc2)CC1)C1CC1 | 3.93%
CCc1ccccc1NC(=O)c1cc([N+](=O)[O-])ccc1N1CCOCC1 | -16.5%
COc1cc2c3cc1Oc1cc(ccc1O)C[C@@H]1c4c(cc(OC)c(O)c4Oc4ccc(cc4)C[C@H]3N(C)CC2)CCN1C | -37%
O=C(COC(=O)COc1ccc2ccccc2c1)Nc1cc(C(F)(F)F)ccc1N1CCOCC1 | 7.69%

Compound | hERG current change (%, negative = inhibition) at 10uM
N#CCCN1CCN(S(=O)(=O)c2ccc(S(=O)(=O)NC3CC3)cc2)CC1 | -1.76%
COc1ccc(NCc2ccc([N+](=O)[O-])s2)cc1 | -13.6%
CC(=O)NC1=NN(C(C)=O)C(C)(CS(=O)(=O)c2ccc3ccccc3c2)S1 (stereo not drawn) | -0.325%
COc1ccc(C(CC(=O)O)NC(C)=O)cc1OC (stereo not drawn) | 10.4%
Cc1[nH]nc2c1C(c1cccs1)C(C#N)=C(N)O2 (stereo not drawn) | 5.07%
CC1CCCCN1C(=S)Nc1ccc(OC(F)F)cc1 (stereo not drawn) | -40.1%
CCOc1ccccc1NC(=S)N1CCC(NC(=O)NC23CC4CC(CC(C4)C2)C3)CC1 | -13.7%
COc1ccc(NC(=O)CCCNS(=O)(=O)c2cccs2)cc1 | 2.91%
Cn1c2ccccc2c2nnc(N/N=C/c3ccc(O)cc3)nc21 | -0.978%
COc1cc(CN2CCN(C3CCC3)CC2CCO)cc(OC)c1 (stereo not drawn) | 8.54%
Fc1ccc(-c2cc(C(F)(F)F)nc(NCc3cccs3)n2)cc1 | 14.4%
Cc1ccc(S(=O)(=O)N(CC(=O)N2CCCC2)C2CCCCC2)cc1 | -37.7%
N#Cc1ccccc1NC(=O)CN1CCN(c2ccccn2)CC1 | -29.8%
CC(C)n1c(SCc2ccc(Cl)cc2)nc2c1c(=O)[nH]c(=O)n2C | 18.5%
COC1(OC)N=C(N)C2(C#N)C(c3ccc(C)cc3)C12C#N (stereo not drawn) | 10.1%
CCOC(=O)C(Sc1nnc(-c2ccncc2)o1)C(C)=O (stereo not drawn) | 27.7%
COc1ccc(OCc2cc(C(=O)N(C)CC3CCCCO3)no2)c(Cl)c1 (stereo not drawn) | -17.4%
COc1ccc(OCC(=O)N2CCCC(N3CCN(c4ccccc4C)CC3)C2)cc1 (stereo not drawn) | -85.9%
COc1ccc(-c2sc(Nc3ccccc3)n[n+]2-c2ccccc2)cc1Br.[Cl-] | -48.7%
O=C(CSc1ccccn1)N1CCN(c2ncc(C(F)(F)F)cc2Cl)CC1 | -63.9%
CCCCc1cc(=O)oc2cc(OCC(=O)N[C@@H](Cc3ccccc3)C(=O)O)ccc12 | 6.13%
